Bioassay records deposited in PubChem BioAssay by National Center for Advancing Translational Sciences (NCATS).
IL1B secr inh: blocks inflammasome-driven IL-1 beta release. THP-1 LPS/ATP IL-1B secretion, AlphaLISA, 16 h; stronger effect = lower value. activity change, % at 57.5 µM. 4.7% of 360,000 active; in the data active = activity change below about -50%; inconclusive = mostly about -30% to -49%
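THP-1 cells pretreated 1 hr with compounds (up to 57.5 uM final), then stimulated with LPS (250 ng/mL final) plus ATP (1.25 mM final); secreted IL-1B measured by AlphaLISA after 16 hr, decreased signal indicating inhibition.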
RORgamma inh: ROR gamma (mouse) transcription inhibition. 5.4% of 310,000 active. Drosophila S2 Gal4-RORgamma UAS-luciferase reporter, 20 h. P51450. Potency, µM (doses to about 53.6 µM), for inactives: at the top dose activity change, negative = inhibition, usual class: inhibitors; also: potency is read from the fitted curve at half-maximal effect; nearly all actives have a fitted effect of over 60% in size
Target sequence (P51450 whole entry, looked up, the tested form may be a part): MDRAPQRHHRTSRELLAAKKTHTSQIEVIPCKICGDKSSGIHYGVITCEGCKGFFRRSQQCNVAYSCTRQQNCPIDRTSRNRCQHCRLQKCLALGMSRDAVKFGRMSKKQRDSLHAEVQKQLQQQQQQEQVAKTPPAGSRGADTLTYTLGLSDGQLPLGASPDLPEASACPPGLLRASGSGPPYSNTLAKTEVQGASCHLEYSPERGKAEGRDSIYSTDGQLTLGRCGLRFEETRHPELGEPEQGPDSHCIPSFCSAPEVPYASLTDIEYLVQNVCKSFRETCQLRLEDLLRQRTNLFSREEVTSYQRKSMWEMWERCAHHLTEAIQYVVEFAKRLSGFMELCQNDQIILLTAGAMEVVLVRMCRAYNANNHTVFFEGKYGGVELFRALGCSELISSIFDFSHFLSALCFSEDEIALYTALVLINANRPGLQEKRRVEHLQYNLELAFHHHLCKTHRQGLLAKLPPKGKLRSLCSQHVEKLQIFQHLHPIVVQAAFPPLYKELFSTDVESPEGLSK
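Drosophila S2 cells stably expressing Gal4-DBD/mouse RORγ fusion under metallothionein promoter plus UAS-luciferase; compound 1 h, then 700 uM CuSO4 induction for 20 h at ambient temperature; inhibition read as reduced luminescence.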
ELG1 DNA repair: inhibitors of ELG1-dependent DNA repair in HEK293T cells. Potency, µM (series often up to 46.1 µM), for inactives: at the top dose activity change, negative = inhibition, usual class: inhibitors. 2.3% of 330,000 active. HEK293T ELG1-luciferase reporter, luminescence, 16 h; DNA damage induced by 5-fluorouridine. AID 504467; also: potency is read from the fitted curve at half-maximal effect; nearly all actives have a fitted effect of over 55% in size
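Step one: seed 2,000 cells per well. Step two: pin-transfer compound or DMSO alongside 5-fluorouridine. Step three: incubate 16 hr, 37 °C, 5% CO2. Step four: add ONE-Glo, wait 30 min, read luminescence.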
Gal4-VP16 FLuc: Gal4-VP16 reporter inhibition counter-screen; Drosophila S2 Gal4-VP16 UAS-luciferase, luminescence, 20 h; Potency, µM (top dose mostly 53.6 µM), without a hit: top-dose activity, negative = inhibition, actives largely listed as inhibitors; 3.5% of 310,000 active; AID 2546;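 also: Gal4-VP16 expression switched on by copper sulfate through the metallothionein promoter; potency is read from the fitted curve at half-maximal effect; nearly all actives have a fitted effect of over 50% in size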
DT40 TDP1 CPT: DT40-hTDP1 cell growth loss with CPT; Potency, µM (series often up to 46.2 µM), for inactives: top-dose activity change, negative = growth inhibition, hits mostly inhibitors; 12% of 420,000 active; AID 686979; chicken DT40 Tdp1-/-;hTDP1 cells + 20 nM CPT, ATP luminescence, 48 h; also: potency is read from the fitted curve at half-maximal effect; nearly all actives have a fitted effect of over 55% in size
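Cell growth measured by CellTiter-Glo luminescence after a minimum 48 h, 37 C compound exposure with 20 nM CPT in Tdp1-knockout DT40 cells stably expressing hTDP1, seeded 400/well; qHTS titration format.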
DT40 TDP1 no CPT: qHTS for Inhibitors of human tyrosyl-DNA phosphodiesterase 1 (TDP1): qHTS in cells in absence of CPT; DT40 Tdp1-/- hTDP1 cells, no CPT, ATP luminescence, 48 h; Potency, µM (top dose mostly 46.2 µM), for the others: top-dose activity change, negative = growth inhibition, usual class: inhibitors; 15% of 420,000 active; AID 686978, 2013; also: potency is read from the fitted curve at half-maximal effect; nearly all actives have a fitted effect of over 55% in size
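Readout: luminescence from CellTiter-Glo after 30 min in the dark at RT. Cells: DT40 Tdp1-/- with stable hTDP1, 400/well. Exposure: compounds alone, ≥48 hr, 37 °C.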
* = called active by the depositor; ? = inconclusive; · = no result given; [ ] = remark or other dose. Hits are enriched below; roughly 21% of the tested compounds scored in any of these assays. Unless noted, calls follow the shape of the dose curve; as a rule, active = well fitted curve in the direction sought with a large enough effect; inconclusive = small, poorly fitted or top-dose-only effect, or another doubt; inactive = no such curve, though single readings can be large; an effect the other way counts as inactive or inconclusive. % is scaled to controls: 0 for no effect and ±100 for the full control effect.

SMILES	IL1B secr inh	RORgamma inh	ELG1 DNA repair	Gal4-VP16 FLuc	DT40 TDP1 CPT	DT40 TDP1 no CPT
Cc1ccc(N=Cc2c(O)ccc3ccccc23)cc1F	22	5µM*	?	?	-87%	?
COCCCNC(=O)CSc1nc(-c2ccc(OC)cc2)[nH]c1-c1ccc(OC)cc1	·	·	·	·	-22%	-28%
Cc1ccc2cc(CN(Cc3ccco3)C(=O)NCc3ccccc3)c(=O)[nH]c2c1C	?	8%	?	-1%	?	?
COC(=O)C1=CN(c2ccc(C(C)(C)C)cc2)C(N)=C(C#N)C1c1ccccc1F (configuration not stated)	20	·	·	·	?	21µM*
CCOCCCNC(=O)CN1C(=O)/C(=C/c2ccccc2)Sc2ccccc21	?	0%	?	?	?	?
Cc1ccccc1S(=O)(=O)NC(=O)C1(C)CCN1C(=O)CC1CCCCC1 (configuration not stated)	18	·	·	·	-16%	-4%
COc1ccc(CNC(=O)C(C)n2ccc3cc(S(=O)(=O)N4CCCCCC4)ccc32)cc1 (configuration not stated)	?	22%	?	1%	?	?
COc1ccc(CNC(=O)CCc2cn(C)c3ccccc23)cc1	·	·	·	·	-27%	-21%
O=C(OCC(=O)N1c2ccccc2Sc2ccccc21)c1cccnc1	24	13%	-1%	-12%	-4%	?
CC(C)C[C@@H](COCc1cccc(Cl)c1)N1CCN(C(=O)c2cccc(C(F)(F)F)c2)CCC1=O	?	37%[40.7 µM]	·	0%[40.7 µM]	?	16µM*
COc1cccc(-n2nc(-c3ccnn3-c3ccc(C)cc3)c(=O)n(C)c2=O)c1	-57*	-27%	21µM*	-8%	?	-28%
N#Cc1cc2cc(Cl)ccc2[nH]c1=O	25	·	·	·	-7%	-13%
C[C@@H]1CN([C@@H](C)CO)C(=O)CCCn2nncc2CO[C@H]1CN(C)Cc1cccnc1	-12	·	·	·	-3%	-2%
COC(=O)C1CCN(Cc2ccc(OCCCN3CCN(c4ccc([N+](=O)[O-])cc4)CC3)cc2)CC1	1	?	-15%	?	7.3µM*	10µM*
O=C(CCc1nnc(Cc2c[nH]c3ccccc23)o1)NCC1CC12CCCCC2 (configuration not stated)	-5	20%	9%	2%	?	26µM*
O=S(=O)(NCC(c1cccnc1)N1CCN(Cc2ccccc2)CC1)c1cc(F)ccc1F (configuration not stated)	-1	0%	3%	1%	?	-26%
Cc1ccc(NCC2(N=Cc3ccccc3)OC(CO)C(O)C2O)cc1 (configuration not stated)	8	·	·	·	?	?
NNc1nc2sc3c(c2c(=O)n1-c1ccccc1)CCCC3	27	?	-25%	?	18µM*	?
COc1ccc(C(=O)Nc2cccc3c2CCCC3)c(OC)c1	2	·	·	·	-28%	?
N/C(=N\OC(=O)c1ccccc1Cl)c1ccccn1	23	6.3µM*	?	14µM*	?	?
Cc1oc2c(CN3CCCCC3)c(O)ccc2c(=O)c1-c1ccc(Cl)cc1	20	-7%	15%	1%	20%	6%
O=C(/C=C/c1ccc(O)cc1)c1cccs1	·	14µM*	·	-3%	24µM*	24µM*
COc1ccc(OC)c(C(=O)c2ccc(C(=O)Nc3ccc4ccccc4c3)cc2)c1	-7	?	?	-16%	21µM*	18µM*
COC(=O)c1ccccc1S(=O)(=O)N1CCn2cccc2C1C (configuration not stated)	-78*	-2%	-1%	6%	-14%	-7%
CCOc1cc(/C=N/NC(=O)c2cc3c(ccc4ccccc43)o2)ccc1O	-51*	?	?	-18%	23µM*	?
SMILES	IL1B secr inh	RORgamma inh	ELG1 DNA repair	Gal4-VP16 FLuc	DT40 TDP1 CPT	DT40 TDP1 no CPT
O=S(=O)(c1ccc(Cl)cc1)N1c2ccccc2Oc2nc3ccccc3nc21	5	40%	-20%	3%	23µM*	16µM*
O=C(Cc1cccc2ccccc12)NCCOc1ccccc1F	-84*	24%	-6%	2%	-27%	-24%
CCN1C(=O)N[C@@H](c2cccc(C(F)(F)F)c2)C(C(=O)OC)=C1C	6	·	·	·	16µM*	?
O=C(CCS(=O)(=O)c1ccc(Cl)cc1)Nc1ccc(N2CCOCC2)cc1	25	3%	-5%	-8%	21µM*	15µM*
COc1ccc(Cl)cc1NC(=O)C1COc2ccccc2O1 (configuration not stated)	0	2%	?	-8%	-30%	?
O=C1C(CCC(O)c2ccc(F)cc2)C(c2ccc(O)cc2)N1c1ccc(F)cc1 (configuration not stated)	·	25%	·	-5%	·	·
CCN(CC)c1ccc(S(=O)(=O)N2CCOCC2)cc1NC(=O)COC(=O)/C=C/c1ccccc1	2	·	·	·	18µM*	?
Nc1ccc(SC(F)(F)F)cc1C(=O)c1ccccc1	-103*	18%	0%	-19%	?	?
CC(=O)NC12CC3CC(C1)CC(C(=O)N(C)CC(=O)Nc1cccc(F)c1)(C3)C2	14	·	15%	·	-1%	23%
CCC(=O)Nc1ccc2c(c1)nc(CCNC(=O)c1ccco1)n2C	-6	3%	-7%	-13%	0%	0%
CCOC(=O)c1cc(OC(=O)c2cccc(Cl)c2)n(-c2ccccc2)n1	·	·	·	·	-13%	-6%
CN1CCN(c2nc3c(c(=O)[nH]c(=O)n3C)n2CCSc2ncccn2)CC1	·	0%	7%	-5%	·	·
Cc1cccc(NC(=O)c2ccc3[nH]c(C)cc(=O)c3c2)c1	·	·	·	·	-2%	-21%
CN1/C(=C\C(=O)COC(=O)c2ccc(O)cc2)C(C)(C)c2ccccc21	3	22%	21µM*	?	15µM*	16µM*
COc1ccc2[nH]c3c(c2c1)CCN1C(=O)N([C@@H](C)C(=O)NCc2ccccc2OC)C(=O)[C@]31C	-8	7%	-23%	-5%	?	?
CCN1CCN(CCNC(=O)c2ccc(CS(=O)c3ccc(Cl)cc3)o2)CC1 (configuration not stated)	44	0%	9%	-2%	-5%	10%
